PubChem BioAssay (EPA / NIEHS)
Active and inactive are the calls of the source. Rule for the calls: active = hit-call score of the fitted dose curve at least 0.9, where 1 is the maximum; inactive = score below 0.9.

Test: ATG_MRE_CIS: Attagene CIS-FACTORIAL HepG2 Assay for human Metal Responsive Element (MRE) (AID 2282954)
Details: HepG2 MRE cis-reporter transcription, Attagene multiplex; actives raise or lower the signal
Method: ATG_CIS is a cell-based, multiplexed-readout assay that uses HepG2, a human liver cell line, with measurements taken at 24 hours after chemical dosing in a 24-well plate.ATG_MRE_CIS is one of 52 assay component(s) measured or calculated from the ATG_CIS assay. It is designed to make measurements of mRNA induction, a form of inducible reporter, as detected with fluorescence intensity signals by Reverse transcription polymerase chain reaction (RT-PCR) and Capillary electrophoresis technology.Data from the assay component ATG_MRE_CIS was analyzed into 1 assay endpoint. This assay endpoint, ATG_MRE_CIS, was analyzed with bidirectional fitting relative to DMSO as the negative control and baseline of activity. Using a type of inducible reporter, measures of mRNA for gain or loss-of-signal activity can be used to understand the reporter gene at the transcription factor-level as they relate to the gene MTF1. Furthermore, this assay endpoint can be referred to as a primary readout, because this assay has produced multiple assay endpoints where this one serves a reporter gene function. To generalize the intended target to other relatable targets, this assay endpoint is annotated to the dna binding intended target family, where the subfamily is zinc finger.
Human liver HepG2 cells are transiently transfected with multiple reporter transcription units (MRTUs) in 6-well plates using FuGene 6 reagent (Roche; 3 ml FuGene/1 mg DNA). The MRTU constructs are regulated by a cis-regulating element (promoter). […] A major difference between the CIS and TRANS system is that in CIS activities of endogenous TFs are measured, whereas the TRANS assay evaluates changes in activities of exogenous, chimeric NR-Gal4 proteins. […] At the end of 24 hour incubation, total RNA was isolated using TriZol reagent (Invitrogen). The isolated RNA is then reverse-transcribed using oligo(dT) primer and Mo-MLV reverse transcriptase (Invitrogen) with DNAse I (Ambion) treatment for 30 min. The one-tenth of the produced cDNA was amplified by PCR using Taq DNA polymerase (Invitrogen) and two reporter sequence-specific primers. The PCR products were fluorescently labeled by primer extension with 6-arboxyfluorescein (6-FAM) 5'-labeled reporter sequence-specific primer (2 min at 95 C, 20 s at 68 C and 10 min at 72 C) and these products were digested with 5U of HpaI (New England Biolabs) for 2h at 37 C. The fragments were purified using Qiaquick PCR columns (Qiagen), analyzed on an ABI 3130xL genetic analyzer (Applied Biosystems) with peak positions identified by using a set of X-rhodamine (ROX)-labeled MapMarker1000 molecular weight standards (BioVentures). The raw capillary electrophoresis data was processed using Attagraph software (Attagene).

SMILES | AC50 | outcome
O=C(Nc1ccccc1)c1cc([N+](=O)[O-])ccc1Cl | 18.5 µM (active) | –
O=C(O)COCCN1CCN(C(c2ccccc2)c2ccc(Cl)cc2)CC1 (stereo not given) | – | inactive
CC(c1cc2ccccc2s1)N(O)C(N)=O (stereo not given) | – | inactive
CC(C)(COC(=O)c1ccccc1)COC(=O)c1ccccc1 | – | inactive
Cc1ncc([N+](=O)[O-])n1C | – | inactive
CCCCc1ccc(N)cc1 | – | inactive
c1ccc2[nH]ccc2c1 | – | inactive
Cc1ccc(C=O)s1 | – | inactive
NC(N)=NC(=O)c1nc(Cl)c(N)nc1N | – | inactive
CCCCCCCCCCCCCOS(=O)(=O)O | – | inactive
CC(C)(Oc1ccc(CCNC(=O)c2ccc(Cl)cc2)cc1)C(=O)O | – | inactive
OCc1cccnc1 | – | inactive
CO[Si](C)(OC)c1ccccc1 | – | inactive
NCCCCCCN | – | inactive
Cc1ccc2ccccc2n1 | – | inactive
CCC(O)CO (stereo not given) | – | inactive
COc1ccnc(CS(=O)c2nc3cc(OC(F)F)ccc3[nH]2)c1OC (stereo not given) | – | inactive
CCCC/C=C\CCCCCCCCCC=O | – | inactive
C=C(C)C(=O)NCCCN(C)C | – | inactive
NC(=O)c1ccccc1Cl | – | inactive

SMILES | AC50 | outcome
OCCCCCO | – | inactive
COc1c(Cl)c(Cl)c(Cl)c(Cl)c1Cl | – | inactive
CC(=O)[O][Al][O]C(C)=O | – | inactive
CN(C)CCCN | – | inactive
CCCCCCCCCCC(CO)CCCCCCCC (stereo not given) | – | inactive
Cc1cccc(C)c1C | – | inactive
COC(=O)OC | – | inactive
Nc1cc(Cl)c(O)c(Cl)c1 | 79 µM (active) | –
CN(CCOc1ccc(CC2SC(=O)NC2=O)cc1)c1ccccn1 (stereo not given) | – | inactive
CCCCCCCCCCCCCC(=O)O | – | inactive
CC(C)=CCC[C@](C)(O)[C@@H]1CC=C(C)CC1 | – | inactive
COc1cc(C=O)ccc1OC(=O)C(C)C | – | inactive
COC(=O)Cc1cccc2ccccc12 | – | inactive
COc1cc2ncnc(Nc3cccc(Cl)c3)c2cc1OC | 20.1 µM (active) | –
C=CC[N+](C)(C)CC=C | – | inactive
CC1=CC(=O)NS(=O)(=O)O1 | – | inactive
CCCCCNCCCCC | – | inactive
O=c1[nH]nnc2ccccc12 | – | inactive
CCN(CC)c1ccc(C(=C2C=CC(=[N+](CC)CC)C=C2)c2ccc(S(=O)(=O)O)cc2S(=O)(=O)[O-])cc1 | – | inactive
CCCC(C)C=O (stereo not given) | – | inactive
